Potency and affinity values are given separately.
Each compound was assayed against NAD-dependent protein deacylase sirtuin-5, mitochondrial (Homo sapiens) (UniProt Q9NXA8) (assay: SIRT5 deacylase inhibitors, dose response, biochemical, fluorescence imaging, cherry-pick, set 6 (AID 720597;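 note: lower AMC signal can also come from blocking the trypsin step; 0% = median of neutral control wells and -100% = median of positive control wells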)). Settings: Purified SirT5, succinyl-peptide-AMC/trypsin fluorescence; series mostly up to 15 µM; activity change, negative = inhibition: at the top concentration;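 active = fitted half-maximal dose no more than twice the top valid tested dose, for compounds that lower signal; inconclusive = fit invalid, or curve flat with activity between -70 and -30; inactive = potency past limit, curve flat within ±30, or signal increasing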.
Chain of NAD-dependent protein deacylase sirtuin-5, mitochondrial (Homo sapiens) (Q9NXA8 whole entry, looked up): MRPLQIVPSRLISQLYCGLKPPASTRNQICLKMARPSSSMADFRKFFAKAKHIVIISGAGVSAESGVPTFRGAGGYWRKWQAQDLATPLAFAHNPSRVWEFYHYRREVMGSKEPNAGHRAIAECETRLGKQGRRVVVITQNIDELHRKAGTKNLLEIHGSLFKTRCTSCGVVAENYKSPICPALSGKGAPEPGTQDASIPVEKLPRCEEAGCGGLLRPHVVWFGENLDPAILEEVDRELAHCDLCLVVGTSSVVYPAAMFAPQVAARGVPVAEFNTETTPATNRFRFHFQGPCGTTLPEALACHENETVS

Activity change, negative = inhibition, inactive:
COc1cccc(S(=O)(=O)N(C)C[C@H]2Oc3cc(C4=CCCCC4)ccc3S(=O)(=O)N([C@H](C)CO)C[C@H]2C)c1 -17.3%
O=C(C[C@H]1CC[C@H]2[C@@H](COC[C@@H](O)CN2Cc2cccc(Cl)c2)O1)N1CCCCC1 20.1%
C[C@@H]1CN([C@H](C)CO)C(=O)Cc2cc(NS(=O)(=O)c3ccc(F)cc3)ccc2O[C@H]1CN(C)Cc1ccc(C(F)(F)F)cc1 -21.2%
C[C@@H]1CN([C@@H](C)CO)S(=O)(=O)c2ccc(/C=C/c3ccccc3)cc2O[C@@H]1CN(C)C(=O)NC1CCCC1 -1.6%
O=C(c1ccc(F)cc1)N1CC(=O)N2[C@H](C1)[C@H](c1ccc(C#CCC3CCCC3)cc1)[C@@H]2CO -22.1%
O=C(CC1CC1)N1CC2(C1)[C@@H](c1ccccc1)[C@@H](CO)N2Cc1cccc(F)c1 -9.95%
COCC(=O)Nc1ccc2c(c1)[C@@H]1C[C@@H](CC(=O)NCc3ccccc3OC)O[C@@H](CO)[C@@H]1O2 -5.39%
C[C@H]1CN([C@@H](C)CO)C(=O)Cc2cc(NS(=O)(=O)c3ccc(Cl)cc3)ccc2O[C@@H]1CN(C)Cc1ccc(Oc2ccccc2)cc1 -28%
O=C(C[C@@H]1CC[C@@H](NC(=O)Nc2cccc(F)c2)[C@H](CO)O1)NCC1CC1 1.72%
Cc1ccc(-c2ccc3c(c2)O[C@H](CN(C)Cc2cccnc2)[C@H](C)CN([C@H](C)CO)S3(=O)=O)cc1 1.72%
Cc1cccc(S(=O)(=O)N2CCCCN3[C@H](CO)[C@@H](c4ccc(-c5ccccc5)cc4)[C@H]3C2)c1 -2.19%
C[C@@H]1CN([C@H](C)CO)S(=O)(=O)c2ccc(C#CC3CC3)cc2O[C@H]1CN(C)Cc1ccccc1F 3.77%
C[C@H](CO)N1C[C@H](C)[C@@H](CN(C)C(=O)Nc2ccc(C(F)(F)F)cc2)OCCCC[C@H](C)Oc2ccc(NS(=O)(=O)c3ccc(Cl)cc3)cc2C1=O 12.7%
Cc1ccc(S(=O)(=O)Nc2ccc3c(c2)C(=O)N([C@H](C)CO)C[C@@H](C)[C@@H](CN(C)S(=O)(=O)c2ccccc2)OCCCC[C@@H](C)O3)cc1 5.85%
C[C@@H]1CN([C@H](C)CO)C(=O)c2cc(NS(=O)(=O)c3ccc(Cl)cc3)ccc2O[C@@H](C)CCCCO[C@@H]1CN(C)Cc1ccc2c(c1)OCO2 -15.4%
C[C@@H]1CN([C@@H](C)CO)S(=O)(=O)c2ccc(/C=C/c3ccccc3)cc2O[C@@H]1CN(C)C(=O)C1CC1 7.63%
C[C@@H]1CCCCO[C@@H](CN(C)Cc2ccc(Cl)c(Cl)c2)[C@H](C)CN([C@@H](C)CO)C(=O)c2cc(NS(=O)(=O)c3cccs3)ccc2O1 14.7%
C[C@H](CO)N1C[C@H](C)[C@@H](CN(C)S(=O)(=O)c2ccccc2)Oc2c(cccc2N(C)C)C1=O 2.92%
COc1cccc(NC(=O)N2CC(=O)N3[C@H](CO)[C@@H](c4ccc(C#CCC5CCCC5)cc4)[C@H]3C2)c1 -27%
C[C@H]1CN([C@@H](C)CO)S(=O)(=O)c2ccc(C#Cc3ccc(F)cc3)cc2O[C@H]1CN(C)C(=O)NC1CCCCC1 -7.87%
CC(C)C#Cc1cnc2c(c1)C(=O)N([C@H](C)CO)C[C@H](C)[C@@H](CN(C)C(=O)CN1CCOCC1)O2 -8.28%
CCCNC(=O)N1[C@H](CO)[C@@H](c2ccccc2)C12CN(C(=O)CC1CC1)C2 2.41%
CO[C@H]1CN(C)C(=O)c2cc(NC(C)=O)ccc2OC[C@H](C)N(S(=O)(=O)c2cn(C)cn2)C[C@H]1C 4.67%
Cc1ccc(S(=O)(=O)N(C)C[C@H]2OCCCC[C@H](C)Oc3ccc(NS(=O)(=O)c4ccccc4)cc3C(=O)N([C@@H](C)CO)C[C@H]2C)cc1 14.5%
C[C@@H]1CN([C@@H](C)CO)C(=O)c2cc(NS(=O)(=O)c3ccccc3)ccc2O[C@@H]1CN(C)Cc1ccc(Oc2ccccc2)cc1 -5.98%
C[C@H](CO)N1C[C@H](C)[C@H](CN(C)Cc2ccc(-c3ccccc3)cc2)Oc2ccc(NC(=O)CCCCCC(=O)Nc3ccccc3N)cc2C1=O 28.7%
C[C@@H]1CN([C@H](C)CO)C(=O)c2cccc(NC(=O)c3ccncc3)c2O[C@H]1CN(C)S(C)(=O)=O -28.2%
CC(=O)N(C)C[C@H]1Oc2ncc(C3=CCCC3)cc2C(=O)N([C@H](C)CO)C[C@H]1C -4.28%
COc1ccc(S(=O)(=O)N(C)C[C@H]2OCCCC[C@@H](C)Oc3ccc(NS(=O)(=O)c4ccc(C)cc4)cc3C(=O)N([C@@H](C)CO)C[C@H]2C)cc1 -14.3%

Reference: PubChem BioAssay AID720597 (Broad Institute, 2013)
